Consider 5 molecules from PubChem BioAssay.

Results filed as inconclusive are left out. The source made the active and inactive calls.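 The calls were made as follows, unless noted: active = RAM network inhibition above 8.4% in each of two replicates, 3 SD over the compound average; inconclusive = above 8.4% inhibition in only one replicate; inactive = 8.4% inhibition or less in each replicate.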

A word on the viability: it is a read-out of living cells in per cent, often relative to untreated cells. The inhibition is the relative decrease from the control value, in per cent.

Test [1] is described as follows: reducers of endogenous Her2 protein level, primary screen, SKBR3 breast tumor cells, AlphaScreen, ATP viability (AID 461;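 active = Her2 level under about 52% in both replicate screens, with viability over 70% of control, limit read from the data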;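 as to Her2 level: lower value means less Her2 protein in the cells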;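 as to viability: percent of carrier control wells set as 100% viability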). Conditions: 18-24 h, measured here: SKBR3 viability, ATP luminescence, at 10 µM. A general note: Bead proximity is the source of the signal in Alpha formats.
The target in test [2] is Receptor tyrosine-protein kinase erbB-2 (Homo sapiens) (UniProt P04626). Described as above. Conditions: 18-24 h, at 10 µM, stronger effect = lower value.
Chain of Receptor tyrosine-protein kinase erbB-2 (Homo sapiens) (P04626 whole entry, looked up): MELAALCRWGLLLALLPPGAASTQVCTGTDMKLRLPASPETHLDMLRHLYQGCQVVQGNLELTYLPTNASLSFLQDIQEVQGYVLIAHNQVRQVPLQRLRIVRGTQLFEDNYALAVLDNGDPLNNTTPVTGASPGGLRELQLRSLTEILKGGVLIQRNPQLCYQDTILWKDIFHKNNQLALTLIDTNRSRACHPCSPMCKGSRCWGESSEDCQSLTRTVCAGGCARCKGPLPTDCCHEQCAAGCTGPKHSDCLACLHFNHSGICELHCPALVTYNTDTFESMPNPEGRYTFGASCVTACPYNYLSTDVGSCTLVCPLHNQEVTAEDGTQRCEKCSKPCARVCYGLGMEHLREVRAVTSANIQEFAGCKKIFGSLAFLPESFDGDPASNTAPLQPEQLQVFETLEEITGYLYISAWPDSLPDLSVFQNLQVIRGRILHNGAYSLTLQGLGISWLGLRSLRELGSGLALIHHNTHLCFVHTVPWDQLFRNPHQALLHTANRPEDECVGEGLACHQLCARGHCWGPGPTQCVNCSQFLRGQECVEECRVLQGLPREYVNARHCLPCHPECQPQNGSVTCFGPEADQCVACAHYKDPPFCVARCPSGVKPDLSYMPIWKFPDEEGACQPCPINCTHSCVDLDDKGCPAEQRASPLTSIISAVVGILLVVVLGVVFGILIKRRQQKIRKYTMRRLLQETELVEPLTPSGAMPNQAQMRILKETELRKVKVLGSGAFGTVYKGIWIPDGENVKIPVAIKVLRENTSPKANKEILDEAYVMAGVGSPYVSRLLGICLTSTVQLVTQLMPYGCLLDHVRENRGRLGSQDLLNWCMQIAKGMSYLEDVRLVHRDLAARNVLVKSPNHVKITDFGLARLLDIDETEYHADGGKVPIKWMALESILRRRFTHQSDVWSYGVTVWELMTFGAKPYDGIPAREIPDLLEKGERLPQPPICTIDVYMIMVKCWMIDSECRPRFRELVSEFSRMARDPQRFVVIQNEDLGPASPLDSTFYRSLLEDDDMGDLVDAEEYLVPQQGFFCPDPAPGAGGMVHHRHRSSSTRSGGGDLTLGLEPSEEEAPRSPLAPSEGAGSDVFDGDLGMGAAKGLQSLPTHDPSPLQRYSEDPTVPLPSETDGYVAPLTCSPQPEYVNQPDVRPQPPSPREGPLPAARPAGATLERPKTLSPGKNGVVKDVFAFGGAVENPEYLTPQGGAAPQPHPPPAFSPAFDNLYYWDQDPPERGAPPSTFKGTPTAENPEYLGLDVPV
The nature of test [3]: SK-BR-3 cell growth inhibitors, pilot screen, 24 h, human (AID 572;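 active = viability at or below 10% of carrier control in both of two separate runs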;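 also: compound exposure lasted between 18 and 24 h rather than exactly 24 h; 100% = carrier-treated control wells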). Conditions: SK-BR-3 viability, CellTiter-Glo luminescence, at 10 µM, stronger effect = lower value.
The nature of test [4]: HUVEC growth inhibition – cell-based, human, primary screen (AID 575;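 active = viability at or below 30% in both replicate assays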;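 also: 100% = median of untreated cell wells with 0.1% DMSO on each plate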). Conditions: HUVEC proliferation, CellTiter-Glo luminescence, 72 h; at 10 µM; stronger effect = lower value. A general note: In ATP-based viability assays light output follows the ATP content of the culture.
A short description of test [5]: growth inhibitors of H69AR lung tumor, primary screen, human, duplicate replicates (AID 580;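 active = viability at or under a set limit in both replicates, limit being median viability minus 3 SD, cut at about 48% in these data, passing the limit was not always enough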;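 also: 100% = mean luminescence of untreated wells and 0% = no signal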). Conditions: H69AR lung tumor cells viability, ATP luminescence, 72 h; at 10 µM; stronger effect = lower value.
Test [6] can be described thus: reversal of MRP1-mediated doxorubicin resistance, pilot screen, H69AR cells, doxorubicin co-treatment (AID 601;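 active = viability loss from added drug above about 55%, and viability with drug at most 40%, in both replicates, limit read from the data, passing the limit was not always enough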). Conditions: CellTiter-Glo, 72 h, at 10 µM; for differential viability (reversal): stronger effect = higher value.
Test [7] is described as follows: 384-well plate pilot, post-Golgi transport modulator project, inhibition of yeast transport mutant growth (AID 636; in the data active = inhibition above about 31%). The settings on record: absorbance 615 nm, about 18 h, stronger effect = higher value.
A short description of test [8]: growth suppression of yeast trafficking mutant, preliminary HTS, modulators of trafficking downstream of Golgi apparatus project, 1536-format plate, OD 615 nm (AID 637; in the data active = inhibition above about 30%). The settings on record: yeast transport mutant growth, absorbance 615 nm, 18 h; stronger effect = higher value.
The nature of test [9]: OD615 S. cerevisiae growth inhibition, permissive medium, pilot counter-assay, permissive growth control for S. cerevisiae lifespan shortening project (AID 705;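 active = growth inhibition above 25% in both replicates, a cutoff set 3 SD above the mean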). Conditions: OD615, 24 h, at 10 µM, stronger effect = higher value.
A short description of test [10]: Restrictive medium S. cerevisiae growth inhibition, OD615, pilot screen of yeast lifespan reduction project, restrictive growth control (AID 706;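 active = growth inhibition above a set limit, 3 SD over mean compound inhibition, in both replicates, cut at about 43% in these data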;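 also: modified DeaD lifespan yeast strain shifted to restrictive glucose medium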). Conditions: OD615, 48 h, at 10 µM, stronger effect = higher value.
Test [11] in a line: viability gain of MRP-1-high H69AR cells under doxorubicin, pilot screen, MRP-1 activator project, CellTiter-Glo, duplicate (AID 807;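 active = viability increase at or above a cutoff of the median across tested compounds plus 3 SD, cut at about 8.5% in these data, passing the limit was not always enough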;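 also: compound pretreatment 18-22 h then 72 h combined with doxorubicin; 0% = doxorubicin alone and 100% = vehicle without doxorubicin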). Conditions: H69AR viability with doxorubicin, CellTiter-Glo luminescence; at 10 µM; stronger effect = higher value.
A short description of test [12]: growth suppression of beta-catenin knockout HCT116, pilot screen, human colon tumor cells (AID 823;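 active = cell viability at or below a set limit in both duplicate runs, the limit being the all-compound median minus 4 SD, cut at about 23% in these data, passing the limit was not always enough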;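 also: 0% = wells killed by 20 µM Hyamine and 100% = untreated DMSO cell wells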). Conditions: CellTiter-Glo, 60 h, at 10 µM, stronger effect = lower value.
Test [13] is described as follows: growth suppression of PTEN-deleted HCT116, pilot screen, cell-based, HCT116 clonal line, CellTiter-Glo (AID 824;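 active = viability at or below 27.92% in each of two runs, the all-compound median minus 4 SD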;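 also: 0% = 20 µM Hyamine control and 100% = vehicle cell control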). The settings on record: 60 h, at 10 µM, stronger effect = lower value.
Test [14] can be described thus: inhibitors of the yeast RAM network, pilot screen, dse1pr::URA3 reporter, 5-FOA selection (AID 869;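 active = inhibition over a set limit, the all-compound mean plus 3 SD, in both replicate runs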;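 also: 0% = DMSO wells with no growth and 100% = 10 µM 1-NA-PP1 with full growth; RAM network block rescues cells from 5-FOA so hits raise OD615 growth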). The settings on record: S. cerevisiae dse1pr::URA3 5-FOA growth, OD615, 2 d; at 10 µM; stronger effect = higher value; strain carries analog-sensitive mutant Cbk1 kinase.
Test [15] in a line: RAM signaling pathway blockade in yeast – S. cerevisiae, Pdr1DBD-CYC8 efflux-inhibited sensitized strain, primary screen (AID 1298).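 Also: 0% = DMSO untreated cells without growth and 100% = 10 µM 1-NA-PP1 full growth; higher means more yeast growth rescued from 5-FOA killing.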 The settings on record: S. cerevisiae cbk1-as DSE1-URA3 strain, 5-FOA growth OD615, 2 d; at 50 µM; stronger effect = higher value.
[16] abbreviates: H69AR cells + 2 uM doxorubicin, measured here: viability with 2 uM doxorubicin, stronger effect = lower value.
[17] abbreviates: H69AR cells, compound alone cytotoxicity.

Consider `CN(CCNS(=O)(=O)c1ccc2c(c1)oc(=O)n2C)Cc1ccccc1`, for which the viability is 86% in [1]; 86% (inactive) in test [3]; 90.7% (inactive) in test [4]; 98.1% (inactive) in test [5]; 87.9% in test [6] (setting [16]); 98.1% in [6] (setting [17]). Besides, the viability is 97.5% (inactive) in [12] and 90.2% (inactive) in [13]. Also, in test [2], the Her2 level is 99% (inactive). The differential viability (reversal) in [6] (H69AR cells + 2 uM doxorubicin) was 10.2% (inactive). Moreover, the values for the inhibition in [7], in test [8] and in test [14] were -2.95% (inactive), -2.33% (inactive) and 2.44% (inactive), respectively. Moreover, the growth inhibition in [9] was -2.83% (inactive); in test [10], 5.57% (inactive). In addition, the viability increase in test [11] was -1.52% (inactive). In test [15], the RAM network inhibition is 4.66% (inactive).
As for `COc1cccc2cc(C(=O)N3CCN(c4ccc(C)cc4C)CC3)c(=O)oc12`, the viability in test [1] is 116%; in test [3], 116% (inactive); in test [4] it was 93.7% (inactive); in test [5], 96.5% (inactive); in [6] (setting [16]) it was 88.5%; in [6] (setting [17]) it was 96.5%. The viability is 85.3% (inactive) in [12] and 74.3% (inactive) in test [13]. The Her2 level in test [2] was 110% (inactive). Besides, in test [6] (H69AR cells + 2 uM doxorubicin), the differential viability (reversal) is 7.98% (inactive). Moreover, the figures for the inhibition in [7], in test [8] and in test [14] were -3.6% (inactive), -6.67% (inactive) and -0.005% (inactive), respectively. Further, the growth inhibition is -7.67% (inactive) in test [9] and 5.05% (inactive) in test [10]. In addition, in test [11], the viability increase was -2.99% (inactive). In addition, in test [15], the RAM network inhibition was 1.18% (inactive).
With `Cn1c(=O)[nH]c(=O)c2c1nc(N1CCCCC1)n2CCSc1ncccn1`, the viability was 101% in test [1]; 101% (inactive) in test [3]; 102% (inactive) in test [4]; 88.8% (inactive) in test [5]; 92.5% in test [6] (setting [16]); 88.8% in test [6] (setting [17]). Besides, the viability in test [12] is 101% (inactive); in test [13], 103% (inactive). Also, the Her2 level in [2] is 89.5% (inactive). Besides, the differential viability (reversal) in test [6] (H69AR cells + 2 uM doxorubicin) is -3.65% (inactive). The inhibition in [7] is -3.2% (inactive); in test [8] it was 0.83% (inactive); in [14], 2.44% (inactive). For the same molecule, the growth inhibition in test [9] was 1.54% (inactive); in test [10] it was -4.51% (inactive). Further, the viability increase in [11] was 1.1% (inactive). The RAM network inhibition in test [15] was -0.42% (inactive).
For the molecule `Cc1ccnc(NC(=O)C2CCCN(S(=O)(=O)c3cnc[nH]3)C2)c1` (stereo not given), the viability in test [1] is 95.5%; in [3] it was 95.5% (inactive); in [4] it was 94.7% (inactive); in test [5] it was 105% (inactive); in [6] (setting [16]) it was 97.4%; in test [6] (setting [17]), 105%. Besides, the viability was 97.3% (inactive) in [12] and 96.1% (inactive) in [13]. Besides, in [2], the Her2 level was 104% (inactive). In addition, the differential viability (reversal) in [6] (H69AR cells + 2 uM doxorubicin) was 8% (inactive). Also, the inhibition in test [7] was 0.8% (inactive); in [8] it was -2.79% (inactive); in test [14], 0.925% (inactive). Also, the growth inhibition is 1.41% (inactive) in test [9] and -5.85% (inactive) in test [10]. The viability increase in test [11] is -1.81% (inactive). The RAM network inhibition in test [15] was 3.67% (inactive).
In the case of `Oc1ccccc1-c1nnc(COc2ccc(Cl)cc2Cl)o1`, the viability in test [1] is 96%; in test [3], 96% (inactive); in test [4], 101% (inactive); in [5], 63.3% (inactive); in test [6] (setting [16]) it was 76.1%; in test [6] (setting [17]), 63.3%. For the same molecule, the viability is 92.3% (inactive) in test [12] and 86.6% (inactive) in test [13]. Further, the Her2 level in test [2] is 97.5% (inactive). For the same molecule, the differential viability (reversal) in test [6] (H69AR cells + 2 uM doxorubicin) is -12.9% (inactive). In addition, the inhibition is -8.8% (inactive) in [7], 0.5% (inactive) in test [8] and 1.82% (inactive) in test [14]. In addition, the growth inhibition is -10.2% (inactive) in test [9] and -11.7% (inactive) in test [10]. Also, in [11], the viability increase is -1.77% (inactive). Also, the RAM network inhibition in test [15] is 7.07% (inactive).
